PubChem BioAssay (Tox21)
Results filed as inconclusive are left out. A call without a number means that no potency is given here. The source made the active and inactive calls. The call rests on the fitted dose curve; in most records, active means well fitted cell-killing curve with a large enough effect in the repeat runs; inconclusive means weak or mixed curves, or effect the other way; inactive means flat fitted curve, though single readings scatter.

assay: qHTS assay to identify small molecule antagonists of the estrogen receptor alpha (ER-alpha) signaling pathway using the BG1 cell line in the presence of 0.1 nM 17-beta-estradiol - cell viability counter screen (AID 1259241); settings: VM7Luc4E2 (BG1) viability, CellTiter-Fluor protease, 22 h, 0.1 nM estradiol agonist added; series mostly up to 92.4 µM; further: nearly all actives have a fitted effect of over 40% in size
Text: National Center for Advancing Translational Sciences [NCATS]
NIH Chemical Genomics Center [NCGC]
U.S. Environmental Protection Agency [EPA]
National Institutes of Environmental Health Sciences [NIEHS]
National Toxicology Program [NTP]
U.S. Food and Drug Administration [FDA]
Estrogen receptor (ER), a member of the nuclear hormone receptor plays an important role in development, metabolic homeostasis and reproduction. Two subtypes of ER, ER-alpha and ER-beta, have similar expression patterns with some uniqueness in both types. Endocrine disrupting chemicals (EDCs) and their interactions with steroid hormone receptors like ER causes disruption of normal endocrine function. Therefore, it is important to understand the effect of environmental chemicals in ER signaling pathway. For identifying ER antagonists, VM7Luc4E2 cell line was used to screen against Tox21 compound libraries.
VM7Luc4E2 cell line (provided by Denison MS, University of California) endogenously express full-length ER-alpha and is stably transfected with a plasmid containing four estrogen responsive elements (ERE) upstream of a luciferase reporter gene. The current screening for identification of ER-alpha inhibitors against Tox21 compound libraries used lower concentration (0.1 nM) of 17beta-Estradiol as a stimulator. The cytotoxicity of the Tox21 compound libraries against VM7Luc4E2 cell line was tested by measuring live-cell protease activity using CellTiter-Fluor assay in the same wells.
Tox21 Assay Protocol Summary:
VM7Luc4E2 cells were cultured in phenol red free assay medium containing 10% charcoal stripped FBS for 5 days prior to the assay. The cells were dispensed at 4,000 cells/well in 4 uL of assay medium into white wall/solid-bottom 1536-well plates (Corning Life Sciences, Corning, NY) using a Multidrop Combi (ThermoFisher Scientific, Waltham, MA) dispenser. After the assay plates were incubated at 37C and 5% CO2 for 24 hr, 23 nL of compounds dissolved in DMSO, positive controls or DMSO only was transferred to the assay plates by a Pintool station (Kalypsys, San Diego, CA). The transfer of compounds was followed by the addition of 1 uL of 0.1 nM (final concentration) agonist (17beta-Estradiol)/assay medium using a Flying Reagent Dispenser (FRD, Aurora Discovery, San Diego, CA). The plates were incubated at 37C and 5% CO2 for 22 hr. For cytotoxicity assay, 1 uL of CellTiter-Fluor reagent (Promega Corporation, Madison, WI) was added to each well using the FRD and after 30 min incubation at 37C and 5% CO2, The fluorescence intensity was measured using ViewLux plate reader (PerkinElmer, Shelton, CT).

**Q.** With CCN(CCN)c1cccc(C)c1 as the compound, how does the Potency read?
**A.** inactive

**Q.** For Clc1nnc(Cl)c2ccccc12, which Potency is on record?
**A.** inactive

**Q.** For Cc1nc2n(c(=O)c1CCN1CCC(c3noc4cc(F)ccc34)CC1)CCCC2, which Potency is on record?
**A.** inactive

**Q.** For CC(=O)c1ccc(C(C)=O)cc1, which Potency is on record?
**A.** inactive

**Q.** With Cc1c2ccccc2c(C)c2c1ccc1ccccc12 as the compound, how does the Potency read?
**A.** inactive

**Q.** For Cc1cc(C(C#N)c2ccc(Cl)cc2)c(Cl)cc1NC(=O)c1cc(I)cc(I)c1O (stereo not given), which Potency is on record?
**A.** inactive

**Q.** For COC(=O)C1=C(C)NC(C)=C(C(=O)OCCN2CCN(C(c3ccccc3)c3ccccc3)CC2)C1c1cccc([N+](=O)[O-])c1 (stereo not given), which Potency is on record?
**A.** inactive

**Q.** For O=C(O)[C@H](O)[C@@H](O)[C@H](O[C@@H]1O[C@H](CO)[C@H](O)[C@H](O)[C@H]1O)[C@H](O)CO, which Potency is on record?
**A.** inactive

**Q.** For Fc1ccc(C(c2ccc(F)cc2)N2CCNCC2)cc1, which Potency is on record?
**A.** inactive

**Q.** Which Potency does the source give for CC(C)=CCNc1ncnc2c1ncn2[C@@H]1O[C@H](CO)[C@@H](O)[C@H]1O here?
**A.** inactive

**Q.** Which Potency does the source give for C[Si](Cl)(c1ccccc1)c1ccccc1 here?
**A.** inactive

**Q.** Which Potency does the source give for O=C1c2ccccc2C(=O)N1SC1CCCCC1 here?
**A.** inactive

**Q.** With O=C1NC(=O)[C@@H]2CC=CC[C@H]12 as the compound, how does the Potency read?
**A.** inactive

**Q.** For C#C[C@]1(O)CC[C@H]2[C@@H]3[C@H](C)CC4=C(CCC(=O)C4)[C@H]3CC[C@@]21C, which Potency is on record?
**A.** inactive

**Q.** Which Potency does the source give for CN(C)Cc1cc(C(C)(C)C)c(O)c(C(C)(C)C)c1 here?
**A.** inactive

**Q.** With CCC(C)[O-].CCC(C)[O-].CCOC(=O)/C=C(/C)[O-].[Al+3] as the compound, how does the Potency read?
**A.** inactive

**Q.** Which Potency does the source give for COc1ccc(-c2coc3cc(O)ccc3c2=O)cc1 here?
**A.** inactive

**Q.** For Cc1cc(C(C)(C)C)c(O)c(C)c1Cn1c(=O)n(Cc2c(C)cc(C(C)(C)C)c(O)c2C)c(=O)n(Cc2c(C)cc(C(C)(C)C)c(O)c2C)c1=O, which Potency is on record?
**A.** inactive

**Q.** Which Potency does the source give for CC/C=C\CCCCCO here?
**A.** inactive

**Q.** For COc1ccc(NC(=O)CC(C)=O)cc1, which Potency is on record?
**A.** inactive

**Q.** For CCCCCCCC/C=C\CCCCCCCCN, which Potency is on record?
**A.** inactive

**Q.** Which Potency does the source give for C=Cc1ccccc1C=C here?
**A.** inactive

**Q.** For O=C1CCCCCCCCCCCCCCCO1, which Potency is on record?
**A.** inactive

**Q.** Which Potency does the source give for OC[C@@H](O)[C@@H](O)CO here?
**A.** inactive

**Q.** Which Potency does the source give for OC12N=C(c3ccccc3)SC1Cc1cc(Cl)ccc12 (stereo not given) here?
**A.** inactive

**Q.** Which Potency does the source give for CCOC(=O)Cn1cccc1-c1nc(-c2ccc(OC)cc2)c(-c2ccc(OC)cc2)s1 here?
**A.** inactive

**Q.** For O=C(O)c1cccc(C(F)(F)F)c1, which Potency is on record?
**A.** inactive

**Q.** For CCO[Si](OCC)(OCC)OCC, which Potency is on record?
**A.** inactive

**Q.** Which Potency does the source give for O=c1[nH]c2ccccc2n1CCCN1CCN(C(c2ccccc2)c2ccccc2)CC1 here?
**A.** inactive

**Q.** With COC(=O)c1ccccc1C as the compound, how does the Potency read?
**A.** inactive

**Q.** With CC1=CCC(=C(C)C)CC1 as the compound, how does the Potency read?
**A.** inactive

**Q.** For OCCN1CCN(CCCN2c3ccccc3Sc3ccc(C(F)(F)F)cc32)CC1, which Potency is on record?
**A.** inactive

**Q.** With C1CCC(SSC2CCCCC2)CC1 as the compound, how does the Potency read?
**A.** inactive

**Q.** Which Potency does the source give for COCCOc1cc2cc(C(=O)NC3CCN(C(C)C)CC3)n(CC(=O)Nc3ccc(Cl)cn3)c2cn1 here?
**A.** inactive

**Q.** For CCn1c2ccccc2c2cc([N+](=O)[O-])ccc21, which Potency is on record?
**A.** inactive

**Q.** For OC[C@H]1O[C@H](O[C@H]2O[C@H](CO)[C@@H](O)[C@H](O)[C@H]2O)[C@H](O)[C@@H](O)[C@@H]1O, which Potency is on record?
**A.** inactive

**Q.** With C#C[C@]1(OC(C)=O)CC[C@H]2[C@@H]3CCC4=C[C@@H](OC(C)=O)CC[C@@H]4[C@H]3CC[C@@]21C as the compound, how does the Potency read?
**A.** inactive

**Q.** For Oc1cc(Cl)cc(Cl)c1Cl, which Potency is on record?
**A.** inactive

**Q.** Which Potency does the source give for O=c1oc2cc(O)ccc2c2oc3cc(O)ccc3c12 here?
**A.** inactive

**Q.** For c1cnccn1, which Potency is on record?
**A.** inactive
